In all, about 190,000 compounds went through this assay and about 400 (0.21%) were called active. Roughly 2% stayed inconclusive and do not appear here. This is one part of a sample in which actives are shown more often than they occur.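 Rule for the calls: active = percent activity GTP binding at least 20 points away from the 100% baseline, either down as inhibitor or up as activator; inconclusive = compound flagged as likely green fluorescent from well-wide comparison; inactive = the rest.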
What follows are compounds tested against Cell division control protein 42 homolog (Homo sapiens) (UniProt P60953) (assay: wildtype Cdc42 fluorescent GTP binding changes, either direction – biochemical, multiplex bead flow cytometry, Bodipy-GTP, primary screen (AID 761;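 note: median bead fluorescence of bound Bodipy-FL-GTP at 100 nM; 0% = excess unlabeled GTP control and 100% = no compound control; below 100% means less GTP binding so inhibitor and above means activator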)). Conditions: GST-Cdc42 beads, at 10 µM, actives lie on both sides.
Cell division control protein 42 homolog (Homo sapiens), sequence (P60953 whole entry, looked up): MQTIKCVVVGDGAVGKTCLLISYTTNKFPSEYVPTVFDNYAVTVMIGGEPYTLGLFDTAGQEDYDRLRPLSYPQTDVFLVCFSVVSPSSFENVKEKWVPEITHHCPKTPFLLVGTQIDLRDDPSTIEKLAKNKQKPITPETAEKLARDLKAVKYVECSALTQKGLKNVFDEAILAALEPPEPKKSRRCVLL

SMILES	percent activity (GTP binding)
COC(=O)c1c(NC(=O)CCCC(=O)O)sc2c1CCCCC2	97% (inactive)
CSc1nsc(SC)c1NC(=O)OC1CCCCC1	35% (active)
O=S(=O)(NC1CC1)c1ccc2c3c(cccc13)CC2	93% (inactive)
Cc1nc(N2CCC(C)CC2)c2c(C)c(C(=O)Nc3cc(F)ccc3C)sc2n1	92% (inactive)
O=C1Nc2cc(Cl)c(Cl)cc2N(O)N1c1ccccc1Cl	92% (inactive)
CC(C)(C)c1ccc(C(=O)CSc2ncn[nH]2)cc1	103% (inactive)
Cc1ccc(NC(=S)NC(=O)c2ccc(-c3ccccc3)cc2)c(C)c1	99% (inactive)
Nc1ccc(-c2sc(N)nc2-c2ccccc2)cc1	97% (inactive)
CCC(c1nnnn1C1CCCC1)N(Cc1cccs1)Cc1cc2cccc(C)c2[nH]c1=O (stereo not given)	103% (inactive)
CN(c1ccccc1)S(=O)(=O)c1ccc(Cl)c(C(=O)OCC(=O)N2CCOCC2)c1	96% (inactive)
O=C(O)/C=C/c1ccc(OCCCF)cc1	101% (inactive)
Cc1ccc(C(=O)OC(C)CN2CCOCC2)cc1 (stereo not given)	99% (inactive)
Cc1ccc(CSc2nc3[nH]ncc3c(=O)[nH]2)cc1	76% (active)
CC(/C=N/NC(=O)c1ccncc1)=C\c1ccco1	99% (inactive)
C=CCO/N=C/C1=C(O)C(C(=O)OC)C(C)(C)CC1=O (stereo not given)	108% (inactive)
CCOC(=O)N1CCC(=NNC(N)=O)CC1	102% (inactive)
COc1ccccc1CNC(=O)c1cc(=O)c2ccccc2o1	96% (inactive)
OCCC1CN(Cc2ccccc2-c2ccco2)CCN1Cc1ccsc1 (stereo not given)	92% (inactive)
O=C(NCC1CCN(Cc2ccccc2Cl)CC1)Nc1cccc(Cl)c1	106% (inactive)
COc1ccccc1CN(C)c1nnnn1-c1ccccc1	102% (inactive)
COC(=O)c1ccc(-n2cnc3ccccc32)nc1	95% (inactive)
CSc1ncccc1C(=O)NC1CCCCCC1	96% (inactive)

SMILES	percent activity (GTP binding)
C=CCn1c(-c2sc(-c3ccccc3)nc2C)n[nH]c1=S	90% (inactive)
COc1ccc(Cl)cc1NC(=O)NC(C)C(C)(C)C (stereo not given)	101% (inactive)
COCCN(Cc1nc(-c2ccc(C(F)(F)F)cc2)no1)C(C)C	94% (inactive)
Cc1cc(NC(=O)CSc2nccn2-c2ccc([N+](=O)[O-])cc2)no1	96% (inactive)
Cc1ccc(N2C(=O)C3CC3C2=O)cc1 (stereo not given)	98% (inactive)
O=C(O)c1n[nH]nc1-c1ccccc1	99% (inactive)
CC1(C)C(c2cccs2)=[N+]([O-])C2(CCCCC2=O)N1O (stereo not given)	99% (inactive)
COc1cc(OC)c(C(=O)OCC(=O)N2CC(=O)Nc3ccccc32)cc1OC	103% (inactive)
S=C(NC1CCCCC1)NN1CCOCC1	99% (inactive)
CCNC(=O)COC(=O)CCNC(=O)c1cccc(C)c1	102% (inactive)
Cc1c(C(N)=O)sc2ncn(CCOc3ccccc3)c(=O)c12	89% (inactive)
COc1cccc(OC)c1C(=O)OCC(=O)/C(C#N)=C(\C)N	95% (inactive)
COc1ccccc1NC(=O)C1=C(C)NC(=O)NC1c1ccc(C)s1 (stereo not given)	93% (inactive)
CCCN(CCC)c1ccc(C(O)c2nnc(-c3ccccc3)o2)cc1 (stereo not given)	95% (inactive)
CC(=O)c1cc(C#N)c(N2CC(C)OC(C)C2)nc1C (stereo not given)	98% (inactive)
O=C(CCl)N(Cc1cccc([N+](=O)[O-])c1)c1cccc(Cl)c1	96% (inactive)
CCC(C)(C)NC(=O)C(c1cccc(OC)c1OC)N(CC(C)C)C(=O)CCC(=O)Nc1cc(C)on1 (stereo not given)	99% (inactive)
COc1ccc(/C=N/Nc2ncnc3sc4c(c23)CCCC4)cc1O	73% (active)
CC(=O)Nc1ccc(NC(=O)CSc2nnc(COc3ccccc3C)n2CC2CCCO2)cc1 (stereo not given)	99% (inactive)
C/C(Cn1nnc2ccccc21)=N\OC(=O)c1cc(F)c(F)cc1Cl	89% (inactive)
Cc1ccccc1NC(=S)NNC(=O)c1cccc(Br)c1	91% (inactive)
COc1ccc(C)cc1NC(=O)Nc1ccccc1SC	98% (inactive)

SMILES	percent activity (GTP binding)
CCCNCc1cc(OCC)c(OCC(=O)Nc2ccccc2)cc1Br	96% (inactive)
O=C(C1CCCO1)N1CCN(C(=S)NC2CC2)CC1 (stereo not given)	98% (inactive)
CSc1nc2nc(-c3cccc(C(F)(F)F)c3)ccn2n1	93% (inactive)
Cc1cc(C)cc(NC(=O)Cn2cnc3c(nnn3Cc3ccc(F)cc3)c2=O)c1	93% (inactive)
O=C(Cc1ccc(F)cc1)N/N=C/c1ccc2c(c1)OCO2	97% (inactive)
CCS(=O)(=O)c1ccc(C(=O)NC)c(Cl)c1Cl	91% (inactive)
Cc1ccc(C)c(-n2nnnc2SCC(=O)c2c(N)n(C)c(=O)n(C)c2=O)c1	93% (inactive)
O=C(CSc1ncnc2c1nnn2Cc1ccc(F)cc1)NC1CCCC1	96% (inactive)
CC(=O)C1=C(C)NC2=C(C(=O)CC(C)(C)C2)C1C (stereo not given)	96% (inactive)
Nc1nc(SCC(=O)N2CCN(S(=O)(=O)c3ccc(Cl)cc3)CC2)n[nH]1	100% (inactive)
Cc1nc2nc[nH]n2c(=O)c1C/C=C/c1ccccc1	89% (inactive)
O=C(/C=C/c1ccc(Cl)cc1)Nc1ccc(S(=O)(=O)Nc2ncccn2)cc1	98% (inactive)
COc1ccc(NC(=O)CSc2nnc(-c3ccccc3F)n2C2CC2)cc1S(N)(=O)=O	97% (inactive)
O=C(O)/C=C/c1cn(Cc2ccccc2)nc1-c1cccs1	135% [activator] (active)
CC(=O)N/N=C/c1cc2c(cc1[N+](=O)[O-])OCO2	97% (inactive)
CCC1CCCCN1C(=O)CSc1nc2c(c(=O)n(C)c(=O)n2C)n1C (stereo not given)	98% (inactive)
Cc1ccc(Cl)cc1NC(=O)COC(=O)CC(C)(C)C	90% (inactive)
Cc1ccc(CN2CCN(Cc3ccc4ncccc4c3)CC2CCO)cc1 (stereo not given)	94% (inactive)
CCCCN(C(=O)COc1ccc(NC(C)=O)cc1)C1CCS(=O)(=O)C1 (stereo not given)	96% (inactive)
CCCCCCCNc1nc(Cl)nc(NCCO)n1	92% (inactive)
O=C(/C=C/c1ccccc1)Oc1coc(CSc2ncccn2)cc1=O	91% (inactive)

From PubChem BioAssay AID761 (NMMLSC, 2007)
